For 68 compounds, z-score results are on record in PubChem BioAssay AID488969 (Vanderbilt High Throughput Screening Facility, 2010).

In all, about 110,000 compounds were measured (“z-score”: median about -0.1, highest 2% from about 2 on). This is one part of a sample in which the highest values are shown more often than they occur. The source made the active and inactive calls.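 Rule for the calls: active = z-score in the third read window above 3 or below -3; inactive = the rest.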

In the assay the target is Metabotropic glutamate receptor 8 (Rattus norvegicus) (UniProt P70579). Put plainly: rat mGluR8 modulators via GIRK flux, primary screen, cell-based, thallium flux, HTS (AID 488969). The settings on record: HEK293 rat mGluR8, GIRK (G protein-gated inwardly rectifying potassium channel) thallium flux, FluoZin2; at 10 µM; stronger effect = higher value; submaximal glutamate (EC20) added with thallium.
Metabotropic glutamate receptor 8 (Rattus norvegicus), sequence (P70579 whole entry, looked up): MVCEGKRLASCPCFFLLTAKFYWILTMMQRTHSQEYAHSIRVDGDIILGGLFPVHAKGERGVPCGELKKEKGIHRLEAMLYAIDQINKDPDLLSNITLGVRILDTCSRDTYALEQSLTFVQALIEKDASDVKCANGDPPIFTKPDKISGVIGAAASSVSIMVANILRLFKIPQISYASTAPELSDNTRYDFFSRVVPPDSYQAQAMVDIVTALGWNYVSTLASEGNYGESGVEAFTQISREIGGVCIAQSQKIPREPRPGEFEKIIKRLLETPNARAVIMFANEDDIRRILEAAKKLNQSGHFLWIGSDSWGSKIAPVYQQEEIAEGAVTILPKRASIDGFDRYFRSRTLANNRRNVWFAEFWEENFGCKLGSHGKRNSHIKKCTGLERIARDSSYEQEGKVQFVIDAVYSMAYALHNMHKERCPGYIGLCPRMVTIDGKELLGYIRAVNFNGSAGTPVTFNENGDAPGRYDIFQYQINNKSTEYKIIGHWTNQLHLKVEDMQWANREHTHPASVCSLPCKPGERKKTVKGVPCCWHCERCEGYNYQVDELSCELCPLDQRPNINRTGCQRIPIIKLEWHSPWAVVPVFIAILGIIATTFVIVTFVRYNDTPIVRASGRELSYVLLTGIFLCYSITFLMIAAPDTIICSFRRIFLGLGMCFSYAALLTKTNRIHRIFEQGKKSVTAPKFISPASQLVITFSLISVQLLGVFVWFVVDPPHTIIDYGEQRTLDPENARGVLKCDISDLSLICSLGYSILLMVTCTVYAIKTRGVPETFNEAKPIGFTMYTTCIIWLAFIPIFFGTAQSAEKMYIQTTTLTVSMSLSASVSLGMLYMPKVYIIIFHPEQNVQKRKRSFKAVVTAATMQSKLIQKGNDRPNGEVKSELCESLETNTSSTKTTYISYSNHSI
In the case of `CCOC(=O)c1c(NC(=O)c2noc3c2CCCC3)sc(C)c1C`, the z-score was -0.285. Take `O=c1[nH]cnc2scc(-c3ccc(F)cc3)c12`: the z-score stood at -0.0775. `Cc1ccc(-n2ncc3c(SCc4cccc(C)c4)ncnc32)cc1` registered a z-score of 2.66. `O=C1N=C(N2CCOCC2)S/C1=C\c1ccc(-c2ccccc2Cl)o1` yielded a z-score of -0.0639. The compound `CCN1C(=O)CC(N2CCN(c3ccc(C(=O)c4ccccc4)cc3)CC2)C1=O` (stereo not drawn) registered a z-score of -0.153. Under `O=c1ccn(-c2cccc(C(F)(F)F)c2)nc1-c1ccn(-c2ccccc2)n1` stands -0.401. Turning to `NC1=NC2(CCCCC2)N(c2cccc(Cl)c2)C(N)=N1`, the z-score is 0.453. Then `Cc1cc(SCC(=O)c2cc(C)n(C)c2C)nc2ccccc12`, with -0.0351. Under `CC(=Nc1ccccc1)C1=C(O)CCCC1=O` stands -0.104; under `CC(C)[C@H](NC(=O)c1ccccc1)C(=O)N1CCc2ccccc21`, -0.0295; under `COc1ccc(/C=c2\s/c(=C/C(=O)c3ccc(C)cc3)[nH]c2=O)cc1OC`, 0.46. The compound `O=C(Nc1ccc2c(c1)OCO2)N1CCOCC1` returned a z-score of 0.476. In the case of `CCOC(=O)C1CCCN(C(=S)Nc2cccc(Cl)c2C)C1` (stereo not drawn), the z-score was determined as -0.429. Compound `CCOC(=O)c1cnn2c(C)cc(-c3ccc(F)cc3)nc12` came in with a z-score of -0.151.

As for `COc1ccc(OCCNc2cc(N3CCCCC3)ccc2[N+](=O)[O-])cc1`, the z-score is -0.255. As to `CCNC(=S)N/N=C/c1cc(C)ccc1C`, the z-score came out at 2.43.

`Cc1ccc(-c2nnc(CSc3nc(C(C)C)nc4sc(C)c(C)c34)o2)cc1` came in with a z-score of 1.42.

Take `O=[N+]([O-])c1ccc(N2CCN(S(=O)(=O)c3ccccc3[N+](=O)[O-])CC2)cc1N1CCc2ccccc2C1`: the z-score is -0.00158. As for `Cc1ccc2c(c1)N(CC(=O)NCc1ccco1)C(=O)CO2`, the z-score was -0.265. The compound `Cc1cccc(/C=C/C(=O)c2cc(Br)ccc(=O)c2O)c1` returned a z-score of 2.75. Consider `CC(=O)Nc1nonc1-c1nc2ccccc2n1N(C(C)=O)C(C)=O`, for which the z-score was -2.35. Compound `CCOC(=O)c1ccc(NC(=O)CCNC(=O)c2ccc([N+](=O)[O-])cc2)cc1` registered a z-score of -0.327. Regarding `O=C1c2ccccc2NC(c2ccc(-c3ccc(Br)cc3)o2)N1O` (stereo not drawn), the z-score was 3.36 (active). Compound `O=C(O)c1cc(=O)c2cc(Cl)ccc2o1` gave a z-score of -0.147. For `CC(NS(=O)(=O)c1ccc(CCC(=O)N2CCN(C)CC2)cc1)c1ccccc1` (stereo not drawn), the z-score was -0.349. For `CCc1ccc2nc(Nc3nc(COC)cc(=O)[nH]3)nc(C)c2c1`, the z-score turned out to be 2.69. Then `Cc1ccc(C)n1-c1ccc(C(=O)NCC2CCCO2)cc1` (stereo not drawn), with -0.25. As for `Cn1c(SCc2cc(=O)[nH]c3ccccc23)nnc1-c1ccco1`, the z-score was -0.244. With `CN(C)C(=O)CSc1cccc2cccnc12`, the z-score was 7 (active). With `COC(=O)Cn1c(=NC(=O)c2ccc(OC)cc2)sc2cc(OC)ccc21`, the z-score is -0.189.

`COc1ccc(OCC(=O)Nc2ccc(N3CCOCC3)c(Cl)c2)cc1`: the z-score was -0.665. In the case of `O=C(CN1C(=O)CCS(=O)(=O)c2ccccc21)NCc1ccccc1`, the z-score came to 0.305. Then `O=C(NCCO)NC(=S)c1ccccc1`, with -0.169; and `O=C(COc1ccccc1)NC(=S)Nc1cccc(NC(=O)c2ccccc2Cl)c1`, with -0.164; and `CCOC(=O)CC(=O)Nc1ccc(C)cc1`, with -0.33. `CCc1ccc(S(=O)(=O)NCc2cn3c(C)csc3n2)s1` gave a z-score of 0.337. `CCOc1ccc(Br)cc1/C(C)=N\NC1=NCCN1`: the z-score is 3.75 (active). Then `O=C(CSc1nnnn1C1CCCCC1)NCc1ccco1`, with -0.228; and `CCCn1nnc(NC(=O)c2ccc(F)cc2)n1`, with -0.08. With `Cc1cc2cc3c(cc2nc1SCc1ccc(C(=O)O)cc1)OCCO3`, the z-score was found to be -0.554. Take `O=S(=O)(c1ccc(Cl)c(F)c1)N1CCC(c2nc(-c3ccncc3)no2)CC1`: the z-score is 8.06 (active).

For `Cc1ccc(NC(=O)c2ccc(OC(=O)COc3ccc(Cl)cc3C)cc2)cc1`, the z-score was -0.069. For the compound `CC(c1ccco1)N(C(=O)c1ccccc1NS(=O)(=O)c1cc([N+](=O)[O-])ccc1Cl)c1ccccn1` (stereo not drawn), the z-score was found to be 2.18. As for `Cc1cc(C)nc(/N=C(\N)Nc2ccc(F)c([N+](=O)[O-])c2)n1`, the z-score is -0.14.

With `CCN1CCN(CCCOc2ccc(-c3ccccc3)cc2)CC1`, the z-score was 4.56 (active).

`Cc1nnc2c3ccccc3c(-c3cccc4ccccc34)nn12` came in with a z-score of -1.04. For the compound `CN1C(=O)CSC1=NCC12CC3CC(CC(C3)C1)C2`, the z-score is -0.123. On to `COc1cc(OC)c(-c2cc(C(=O)O)ccc2OC)c(OC)c1`, for which the z-score is -0.305.

As to `COc1ccc(N2C(=O)CC(c3ccc(OC(C)C)cc3)C2=O)cc1` (stereo not drawn), the z-score is -0.209. In the case of `CCn1cc(C(=O)N2CCN(Cc3ccc4c(c3)OCO4)CC2)c(=O)c2ccc(C)nc21`, the z-score turned out to be -0.451. The compound `CN1CCC(C2(O)c3ccccc3CSc3sccc32)CC1` (stereo not drawn) gave a z-score of 2.02. `CCOc1ccc(NC(=O)CSc2nnc(CCNC(=O)c3ccc(OC)cc3)n2CC)cc1` registered a z-score of -0.0739.

Consider `Cn1nnnc1SCc1nnc(-c2ccc(Cl)cc2)o1`, for which the z-score worked out at 2.68. Turning to `COc1ccc(Cc2nnc(N)s2)cc1`, the z-score was -0.0129.

Turning to `Cc1c(Cl)cccc1NC(=S)N1CCN(Cc2ccc3c(c2)OCO3)CC1`, the z-score is 0.334. In turn, `CCCC(=O)Nc1nc2ccc(S(N)(=O)=O)cc2s1` had a z-score of -0.295.

In turn, `COCCCNCCCCOc1cccc(Br)c1` registered a z-score of 0.266. `CC(=O)c1cc2c(cc1NC(=O)CN1CCCCC1C)OCO2` (stereo not drawn) showed a z-score of -0.0192.

As for `Cc1c(Cl)cccc1NC(=S)/C(=C(\[O-])c1ccc(Cl)s1)[n+]1ccccc1`, the z-score amounted to 2.24. For the compound `CCc1nc(SCC(=O)Nc2c(C)nn(C)c2C)c2cnn(-c3ccccc3)c2n1`, the z-score was -0.873.

Turning to `CCOC(=O)N1CCN(C(=O)c2cc3cc(Br)ccc3oc2=O)CC1`, the z-score is -0.271. Then `CC(C)OC(=O)CSc1nnc(Cc2ccccc2)n1Cc1ccco1`, with -0.4; and `CC(C)CNC(=S)Nc1ccc(Oc2ccccc2)cc1`, with 2.69; and `CCN(CC(=O)Nc1ccc(OC)c(OC)c1)S(=O)(=O)c1ccc(C)cc1`, with 0.404. Under `CCOc1cc(C)cc2oc(=O)cc(-c3ccccc3)c12` stands 0.0205.

`S=c1[nH]nc(-c2ccco2)n1/N=C/C=C/c1ccco1` showed a z-score of -0.366. On to `O=C(Nc1ccccc1)/C(=C\c1ccc2c(c1)OCO2)NC(=O)c1ccco1`, for which the z-score is -0.0407. Consider `O=C(Nc1ccc(N2CCCCC2)c(Cl)c1)c1ccc2c(c1)OCCO2`, for which the z-score came out at -0.282.
